From PubChem
Rows were chosen to be rich in hits. Some 7.4% of all compounds tested hit in one or more screens of this group.
NPC1 promoter act – NPC1 promoter activation; Huh7 NPC1 promoter luciferase reporter, 24 h; Potency, µM (series often up to 9.22 µM), for the others: at the highest dose activation, most hits filed as activators; 320,000 compounds, 2.4% hits; further: % of control where 0% means no effect; nearly all actives have a fitted effect of over 60% in size
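Stably transfected Huh7 (NPC1 promoter→luciferase), 1500 cells/well in Opti-MEM + 10% FBS, 2 h settle, then compound 24 h at 37 °C. Luminescence after 10 min with Amplite reagent.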
ELG1 genotox – inducers of genotoxicity in HEK293T ELG1-luciferase cells | HEK293T ELG1-luciferase reporter, luminescence, 16 h | Potency, µM (series often up to 46 µM), for inactives: top-dose activity change, positive = activation, hits mostly activators | 330,000 compounds, 1.3% hits | AID 504466; further: % of control where 0% means no effect; nearly all actives have a fitted effect of over 60% in size
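Quantitative HTS format in 1536-well plates. HEK293T ELG1-luciferase reporter cells receive test compound and are incubated 16 hr at 37 °C, 5% CO2; ONE-Glo added, 30 min room temperature, then luminescence read.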
SMN2 splice up – SMN2 splice variant enhancement | HEK293 SMN2-luciferase splicing reporter, luminescence, 30-36 h | Potency, µM (titrated, usually from 46.1 µM), inactives show at the top dose activity change, positive = activation, hits mostly activators | 210,000 compounds, 2.8% hits; further: % of control where 0% means no effect; nearly all actives have a fitted effect of over 55% in size
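qHTS luciferase splicing reporter: luminescence rises when SMN2 exon 7 is included in transfected HEK293 cells. Compound exposure lasted 30-36 h at 37C, with 4.5 mM final sodium butyrate as control, followed by a ONE-Glo read.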
Rab9 prom act – Rab9 promoter activation. Potency, µM (titrated, usually from 9.22 µM), for the others: at the top dose activation, negative = inhibition, hits mostly activators. Huh7 Rab9 promoter-luciferase reporter, luminescence, 24 h. 320,000 compounds, 2.8% hits. AID 485297; further: % of control where 0% means no effect; nearly all actives have a fitted effect of over 60% in size
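Measured in stably transfected Huh7 cells bearing a Rab9 promoter–luciferase construct: 24 h compound treatment at 37 °C, followed by luminescence detection.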
FLuc modulator – firefly luciferase modulation, counter-screen for miR-21 project. purified FLuc, Km substrates, luminescence inhibition. Potency, µM (top dose mostly 57.5 µM), for inactives: top-dose activity change, negative = inhibition, most hits filed as inhibitors. 360,000 compounds, 6.9% hits. AID 588342;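 further: plate controls were vehicle for no effect and reference inhibitor for full effect; nearly all actives have a fitted effect of over 55% in size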
Target sequence (P08659 whole entry, looked up): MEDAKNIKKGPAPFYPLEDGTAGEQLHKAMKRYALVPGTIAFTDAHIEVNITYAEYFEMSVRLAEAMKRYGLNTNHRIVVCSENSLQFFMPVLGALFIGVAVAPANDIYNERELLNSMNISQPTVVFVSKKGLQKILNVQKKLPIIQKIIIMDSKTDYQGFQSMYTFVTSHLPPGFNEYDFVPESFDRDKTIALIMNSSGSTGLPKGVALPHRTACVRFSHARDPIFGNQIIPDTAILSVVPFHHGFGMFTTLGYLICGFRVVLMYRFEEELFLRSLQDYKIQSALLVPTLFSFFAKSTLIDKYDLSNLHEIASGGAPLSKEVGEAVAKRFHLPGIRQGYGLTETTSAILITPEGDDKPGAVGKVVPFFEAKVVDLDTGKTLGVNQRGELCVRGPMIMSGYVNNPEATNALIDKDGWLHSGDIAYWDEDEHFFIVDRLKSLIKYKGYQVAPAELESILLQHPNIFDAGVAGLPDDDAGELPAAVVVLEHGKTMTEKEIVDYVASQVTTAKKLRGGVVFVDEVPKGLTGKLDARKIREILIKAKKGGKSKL
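Purified P. pyralis luciferase, 10 nM final, with Km-level 10 uM D-luciferin and 10 uM ATP in 50 mM Tris acetate pH 7.5, 10 mM Mg acetate, 0.01% Tween-20, 0.05% BSA; 6-point qHTS titration about 60 µM downward; luminescence read.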
Starred values were filed as active, the others as inactive; ? = inconclusive; . = no result given; [ ] = another dose, or the depositor's remark. The call rests on the fitted dose curve; in most records, active means well fitted curve in the direction sought with a large enough effect; inconclusive means small, poorly fitted or top-dose-only effect, or another doubt; inactive means no such curve, though single readings can be large; an effect the other way counts as inactive or inconclusive. Potency means the concentration at half of the fitted maximal effect.

SMILES	NPC1 promoter act	ELG1 genotox	SMN2 splice up	Rab9 prom act	FLuc modulator
CN(C)c1ccc(-c2noc(-c3ccccc3O)n2)cc1	0.71µM*	?	32%	?	0.27µM*
Cc1cccc(OCC(=O)N2CCC(c3ccccc3)C2)c1 (stereo not drawn)	3.2µM*	21µM*	16µM*	2.8µM*	13µM*
CC(C)c1ccc(NC(=O)c2cnc3sc(N4CCOCC4)nn3c2=O)cc1	.	.	.	.	1.9µM*
N#Cc1c(/N=C\c2ccc(O)c([N+](=O)[O-])c2)sc2c1CCCC2	28%	11%	.	?	?
Cc1ccc(CCNc2nc3c(S(=O)(=O)c4ccc(C)cc4)nnn3c3ccsc23)cc1	.	.	.	.	0%
COc1ccc(NC(=O)C(C)NS(=O)(=O)c2ccccc2)cc1Cl (stereo not drawn)	-4%	0%	-9%	0%	-3%
O=C(O)CC/C(=C\c1ccc(Cl)c([N+](=O)[O-])c1)c1nc2ccccc2s1	-5%	-4%	0%	-11%	8%
CCOC(=O)c1sc2nc(-c3cccnc3)ccc2c1N	0.45µM*	2.6µM*	.	0.5µM*	0.48µM*
O=C(Nc1ccc2nc(-c3ccco3)c(-c3ccco3)nc2c1)N1CCCCCC1	15%	-22%	-2%	9%	21µM*
Cc1ccc(/C=N/c2sc3c(c2C#N)CCC3)o1	6%	?	4%	2%	1.3µM*
Cc1cc(C(=O)COC(=O)c2ccc(N)c([N+](=O)[O-])c2)c(C)n1Cc1ccc2c(c1)OCO2	26%	7%	.	3%	?
CCC(CC)c1nn2c(=O)cc(COc3ccc(NC(=O)c4ccc(C)cc4)cc3)nc2s1	.	.	7%	.	3%
Cc1cccc(C#Cc2ccccc2)n1	5.8µM*	8.2µM*	13µM*	5µM*	6µM*
Brc1ccccc1OCCCOc1cccc2cccnc12	?	?	.	4µM*	11µM*
COc1ccccc1OCCNC(=O)c1ccc(C)o1	8%	?	.	-2%	-18%
CC(=O)Nc1ccc(/C(C)=N/NC(=O)c2ccc(CN3CCOCC3)cc2)cc1	-3%	1%	-43%	-5%	0%
Cc1cc(=O)[nH]c(SCC(=O)N2CCN(C(=O)c3ccco3)CC2)n1	.	-1%	.	.	.
COc1ccccc1CNC(=O)CCCn1c(=O)c2ccccc2n(CC(=O)Nc2c(C)cc(C)cc2C)c1=O	.	.	17%	.	1%
CCCN1C(=O)CC(c2ccco2)Sc2ccccc21 (stereo not drawn)	-2%	8%	3%	-6%	0%
COc1ccc2c(c1OC)C(=O)N1N=C(c3ccc(Br)cc3)CC21 (stereo not drawn)	3%	0%	-30%	7%	24µM*
COc1ccc(OCc2cc(C(=O)NCCCc3ccccc3)no2)c(Cl)c1	-20%	-9%	.	5%	?
COC(=O)c1ccc(/C=C/c2ccc3cccc(OC(C)=O)c3n2)cc1	4µM*	?	16µM*	3.5µM*	3.8µM*
Cc1ccc(-n2ncc3c(Nc4cccc(C(F)(F)F)c4)ncnc32)cc1C	.	.	.	.	15µM*
Cc1noc(C(=O)Nc2ccc3c(c2)OCO3)c1Cl	?	?	?	4µM*	19µM*
COc1ccc(NC(=O)c2ccc(-c3nc(CSc4ccccc4)c(C)o3)cc2)c(OC)c1	.	.	.	.	5%
SMILES	NPC1 promoter act	ELG1 genotox	SMN2 splice up	Rab9 prom act	FLuc modulator
Cc1cccc(C)c1NC(=O)Cn1c(=O)n(CCC(=O)NCc2ccc3c(c2)OCO3)c(=O)c2sccc21	.	.	12%	.	-2%
COC(=O)/C=c1/sc2n(c1=O)CCN=2	0%	0%	-8%	1%	2%
O=C(NCc1ccccc1Cl)C1CCCN(c2ncnc3onc(-c4ccc(F)cc4)c23)C1 (stereo not drawn)	.	.	.	.	-13%
COC(=O)c1ccc(NC(=S)NC2CC3CCC2C3)cc1 (stereo not drawn)	23%	6%	?	23%	21µM*
O=C(N/N=C/C(Cl)=C\c1ccccc1)c1cccs1	2.5µM*	?	.	2µM*	2.7µM*
CC(=O)Nc1ccc(C(=O)/C=C/c2ccco2)cc1	13%	11%	16%	22%	9.5µM*
COC(=O)N1C(c2ccccc2)=Cc2ccccc2C1C1(C(=O)OC)CCCC1=O (stereo not drawn)	.	.	9%	.	.
O=C(Nc1ccon1)c1cc2c(s1)CCCC2	1.4µM*	1.3µM*	6.3µM*	1.1µM*	3µM*
Clc1ccc(-c2nc3n(n2)Cc2ccccc2-3)cc1	3.2µM*	?	0.5µM*	1.6µM*	0.54µM*
Cc1c(C(=O)c2ccccc2)oc2ccc3ccccc3c12	?	?	.	3.2µM*	4.8µM*
Cc1ccnc(NC(=O)CCC(=O)c2cccs2)c1	?	?	.	?	0.34µM*
Cc1cnc(CNc2cc(-c3ccoc3)ncn2)cn1	.	.	5%	.	.
Cc1nc2ccc(NC(=S)NC3CCCCC3)cc2nc1C	?	6%	17%	3.5µM*	17µM*
COc1ccc(/C=N/Nc2ccccn2)c(OC)c1OC	?	?	?	?	17µM*
c1ccc(CNc2nc3ccccc3[nH]2)cc1	15%	?	?	?	6.7µM*
CCOc1ccc(C(=O)Nc2cc(-c3nc4cc(OC)ccc4o3)ccc2C)cc1[N+](=O)[O-]	.	.	17%	.	6.7µM*
CCOc1ccc(-c2cc(C(=O)NCCCn3ccnc3)c3cc(Br)ccc3n2)cc1	1%	6%	.	-2%	5.4µM*
Cc1ccccc1-c1nc(-n2ccnc2)c2ccccc2n1	.	.	-42%	.	.
N#Cc1ccc2c(c1)C[C@]1(CCCCN3C(=O)c4ccccc4C3=O)Oc3c(c(=O)oc4ccccc34)C2O1	-7%[1.84 µM]	.	.	0%[1.84 µM]	2%[11.5 µM]
CCOc1ccc(N=NC2C(=O)N(C(N)=S)N=C2C)cc1 (stereo not drawn)	2.8µM*	18µM*	.	4µM*	3.8µM*
Nn1c(Cc2ccccc2)nc2cc(Cl)ccc2c1=O	-3%	-2%	.	-1%	0%
Nc1ccc2oc3ccc(N)cc3c(=O)c2c1	2.5µM*	?	?	4µM*	24µM*
Cc1cccc(Nc2nnc(SCC(=O)c3ccc(O)cc3O)s2)c1	-2%	?	.	5%	9.5µM*
CC(C)CNC(=S)NC(=O)c1ccc(F)cc1	22%	?	?	17%	30µM*
N#CCC(=O)Nc1ccc(C(=O)OCC(=O)c2ccc3c(c2)OCCO3)cc1	?	12%	-5%	?	11µM*
SMILES	NPC1 promoter act	ELG1 genotox	SMN2 splice up	Rab9 prom act	FLuc modulator
O=C(Nc1nc(-c2cccs2)cs1)c1ccco1	4µM*	10µM*	13µM*	3.2µM*	8.5µM*
CCc1ccc(S(=O)(=O)Nc2cc(-c3cn4ccccc4n3)ccc2C)cc1	.	.	9%	.	?
O=C(/C=C/c1cccnc1)c1cc(F)ccc1O	-3%	0%	.	-7%	-8%
CCONc1ncnc2nonc12	1%	-3%	3%	-4%	0%
COc1ccc(C(=O)Nc2nnc(SCC(=O)NCC3CCCO3)s2)cc1OC (stereo not drawn)	21%	24%	.	15%	12µM*
O=C(CCN1C(=O)C2CCCCC2C1=O)Nc1nc2ccc(F)cc2s1 (stereo not drawn)	0.63µM*	?	.	0.4µM*	0.85µM*
NNc1ncnc2c1cnn2-c1ccccc1	10%	-8%	-11%	0%	?
